# Measured values taken from publication PMC5540273 (PLoS ONE, 2017).
# Tests used:
# Settings in all cases: concentration: 1 μM, replicates: in singlicate; n = 1
# EPHA3 = tested on: EPHA3
# EPHA4 = tested on: EPHA4
# EPHA5 = tested on: EPHA5
# EPHA6 = tested on: EPHA6
# EPHA7 = tested on: EPHA7
# EPHA8 = tested on: EPHA8
# EPHB1 = tested on: EPHB1
# EPHB2 = tested on: EPHB2
# EPHB3 = tested on: EPHB3
# EPHB4 = tested on: EPHB4
# EPHB6 = tested on: EPHB6
# ERBB2 = tested on: ERBB2
# ERBB3 = tested on: ERBB3
# ERBB4 = tested on: ERBB4
# ERK1 = tested on: T1, ERK1
# T1 construct: gene MAPK3
# ERK2 = tested on: T2, ERK2
# T2 construct: gene MAPK1
# ERK3 = tested on: T3, ERK3
# T3 construct: gene MAPK6
# ERK4 = tested on: T4, ERK4
# T4 construct: gene MAPK4
# ERK5 = tested on: T5, ERK5
# T5 construct: gene MAPK7
# ERK8 = tested on: T6, ERK8
# T6 construct: gene MAPK15
# 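Further: KINOMEscan kinase panel screen.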
smiles,measurement,setting,value
NCC(NC(=O)c1cc(-c2cn[nH]c2)c(-c2ccnc3[nH]ccc23)s1)c1ccccc1.O=C(O)C(F)(F)F.O=C(O)C(F)(F)F (stereo not drawn) [GSK1325775],%Inh,EPHA3,31%
same,%Inh,EPHA4,0%
same,%Inh,EPHA5,0%
same,%Inh,EPHA6,0%
same,%Inh,EPHA7,0%
same,%Inh,EPHA8,7%
same,%Inh,EPHB1,13%
same,%Inh,EPHB2,0%
same,%Inh,EPHB3,1%
same,%Inh,EPHB4,0%
same,%Inh,EPHB6,12%
same,%Inh,ERBB2,32%
same,%Inh,ERBB3,0%
same,%Inh,ERBB4,10%
same,%Inh,ERK1,0%
same,%Inh,ERK2,0%
same,%Inh,ERK3,20%
same,%Inh,ERK4,9%
same,%Inh,ERK5,0%
same,%Inh,ERK8,51%
Cc1c2ccc(N(C)c3ccnc(Nc4cccc(S(N)(=O)=O)c4)n3)cc2nn1Cc1ccccc1.Cl.Cl [GW787226],%Inh,EPHA3,15%
same,%Inh,EPHA4,21%
same,%Inh,EPHA5,0%
same,%Inh,EPHA6,19%
same,%Inh,EPHA7,0%
same,%Inh,EPHA8,39%
same,%Inh,EPHB1,12%
same,%Inh,EPHB2,20%
same,%Inh,EPHB3,7%
same,%Inh,EPHB4,0%
same,%Inh,EPHB6,98.9%
same,%Inh,ERBB2,0%
same,%Inh,ERBB3,0%
same,%Inh,ERBB4,0%
same,%Inh,ERK1,0%
same,%Inh,ERK2,0%
same,%Inh,ERK3,0%
same,%Inh,ERK4,0%
same,%Inh,ERK5,12%
same,%Inh,ERK8,3%
COCCNC(=O)c1ccc(-c2cc(C(=O)NC3CC3)cc(F)c2C)cc1 [GW868318],%Inh,EPHA3,38%
same,%Inh,EPHA4,21%
same,%Inh,EPHA5,25%
same,%Inh,EPHA6,30%
same,%Inh,EPHA7,4%
same,%Inh,EPHA8,12%
same,%Inh,EPHB1,16%
same,%Inh,EPHB2,7%
same,%Inh,EPHB3,23%
same,%Inh,EPHB4,32%
same,%Inh,EPHB6,23%
same,%Inh,ERBB2,13%
same,%Inh,ERBB3,29%
same,%Inh,ERBB4,8%
same,%Inh,ERK1,2%
same,%Inh,ERK2,25%
same,%Inh,ERK3,6%
same,%Inh,ERK4,8%
same,%Inh,ERK5,0%
same,%Inh,ERK8,29%
O=C(Nc1cccc(-c2nn3ncccc3c2-c2ccnc(Nc3cccc(C(F)(F)F)c3)n2)c1)c1c(F)cccc1F [GSK299495],%Inh,EPHA3,0%
same,%Inh,EPHA4,8%
same,%Inh,EPHA5,0%
same,%Inh,EPHA6,11%
same,%Inh,EPHA7,54%
same,%Inh,EPHA8,49%
same,%Inh,EPHB1,29%
same,%Inh,EPHB2,0%
same,%Inh,EPHB3,14%
same,%Inh,EPHB4,9%
same,%Inh,EPHB6,30%
same,%Inh,ERBB2,92.1%
same,%Inh,ERBB3,56%
same,%Inh,ERBB4,98.4%
same,%Inh,ERK1,0%
same,%Inh,ERK2,0%
same,%Inh,ERK3,7%
same,%Inh,ERK4,18%
same,%Inh,ERK5,0%
same,%Inh,ERK8,0%
Cl.Oc1cccc(Nc2ccnc3cc(-c4ccncc4)ccc23)c1 [GW494601],%Inh,EPHA3,76%
same,%Inh,EPHA4,84%
same,%Inh,EPHA5,95.3%
same,%Inh,EPHA6,88%
same,%Inh,EPHA7,0%
same,%Inh,EPHA8,97%
same,%Inh,EPHB1,96.2%
same,%Inh,EPHB2,70%
same,%Inh,EPHB3,27%
same,%Inh,EPHB4,94.2%
same,%Inh,EPHB6,86%
same,%Inh,ERBB2,0%
same,%Inh,ERBB3,40%
same,%Inh,ERBB4,38%
same,%Inh,ERK1,0%
same,%Inh,ERK2,0%
same,%Inh,ERK3,2%
same,%Inh,ERK4,26%
same,%Inh,ERK5,0%
same,%Inh,ERK8,0%
c1ccc(-c2n[nH]cc2-c2ccnc3ccccc23)nc1 [GW271431],%Inh,EPHA3,14%
same,%Inh,EPHA4,2%
same,%Inh,EPHA5,0%
same,%Inh,EPHA6,1%
same,%Inh,EPHA7,6%
same,%Inh,EPHA8,9%
same,%Inh,EPHB1,32%
same,%Inh,EPHB2,0%
same,%Inh,EPHB3,7%
same,%Inh,EPHB4,11%
same,%Inh,EPHB6,10%
same,%Inh,ERBB2,9%
same,%Inh,ERBB3,0%
same,%Inh,ERBB4,25%
same,%Inh,ERK1,0%
same,%Inh,ERK2,6%
same,%Inh,ERK3,10%
same,%Inh,ERK4,11%
same,%Inh,ERK5,0%
same,%Inh,ERK8,0%
Cc1ccc(NC(=O)c2ccnc(N3CCN(C)CC3)c2)cc1-c1ccc(C(=O)NCC2CC2)cc1 [GW775604],%Inh,EPHA3,0%
same,%Inh,EPHA4,7%
same,%Inh,EPHA5,0%
same,%Inh,EPHA6,4%
same,%Inh,EPHA7,0%
same,%Inh,EPHA8,18%
same,%Inh,EPHB1,0%
same,%Inh,EPHB2,0%
same,%Inh,EPHB3,7%
same,%Inh,EPHB4,0%
same,%Inh,EPHB6,0%
same,%Inh,ERBB2,0%
same,%Inh,ERBB3,0%
same,%Inh,ERBB4,0%
same,%Inh,ERK1,0%
same,%Inh,ERK2,0%
same,%Inh,ERK3,0%
same,%Inh,ERK4,0%
same,%Inh,ERK5,0%
same,%Inh,ERK8,0%
Cc1c(Cn2c(C)nn3c(=O)cc(N4CCOC(C)C4)nc23)cccc1C(F)(F)F (stereo not drawn) [GSK2344444],%Inh,EPHA3,0%
same,%Inh,EPHA4,3%
same,%Inh,EPHA5,0%
same,%Inh,EPHA6,0%
same,%Inh,EPHA7,3%
same,%Inh,EPHA8,0%
same,%Inh,EPHB1,10%
same,%Inh,EPHB2,46%
same,%Inh,EPHB3,0%
same,%Inh,EPHB4,0%
same,%Inh,EPHB6,0%
same,%Inh,ERBB2,0%
same,%Inh,ERBB3,0%
same,%Inh,ERBB4,0%
same,%Inh,ERK1,0%
same,%Inh,ERK2,0%
same,%Inh,ERK3,0%
same,%Inh,ERK4,11%
same,%Inh,ERK5,0%
same,%Inh,ERK8,26%
Cc1cccc(-c2nc(-c3ccc(S(C)(=O)=O)cc3)sc2-c2ccncc2)c1,%Inh,EPHA3,9%
same,%Inh,EPHA4,48%
same,%Inh,EPHA5,1%
same,%Inh,EPHA6,44%
same,%Inh,EPHA7,19%
same,%Inh,EPHA8,21%
same,%Inh,EPHB1,14%
same,%Inh,EPHB2,13%
same,%Inh,EPHB3,34%
same,%Inh,EPHB4,41%
same,%Inh,EPHB6,46%
same,%Inh,ERBB2,4%
same,%Inh,ERBB3,9%
same,%Inh,ERBB4,0%
same,%Inh,ERK1,6%
same,%Inh,ERK2,29%
same,%Inh,ERK3,6%
same,%Inh,ERK4,0%
same,%Inh,ERK5,2%
same,%Inh,ERK8,0%
